Data on eleven compounds can be found in PubChem BioAssay (NCATS).

Several values for one entry are separate records, joined by “and”; a condition that tells them apart may be missing. Equal values may be shown once. Results filed as inconclusive are left out. Activity calls are given as the source filed them. Calls follow the shape of the dose curve; as a rule, active = well fitted inhibition curve with a large enough effect in the signal ratio, with a control signal flat (not every such curve was filed as active); inconclusive = small, poorly fitted or top-dose-only effect, or effect the other way, or a change in a side signal; inactive = flat fitted curve, though single readings scatter; the % refers to the signal ratio.
% is scaled to controls: 0 for no effect and ±100 for the full control effect.

For this assay, the target named is Thyroid hormone receptor beta (Homo sapiens) (UniProt P10828). Description: qHTS assay for small molecule antagonists of thyroid hormone receptor beta signaling (AID 588547).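 Also: cells stimulated with 0.4 nM T3 agonist during compound exposure; series mostly up to about 77 µM.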 The settings on record: TR-UAS-bla HEK293, beta-lactamase ratio, antagonist mode, 18 h. An excerpt: NIH Chemical Genomics Center [NCGC] U.S. Environmental Protection Agency [EPA] National Institutes of Environmental Health Sciences [NIEHS] National Toxicology Program [NTP] NCGC Assay Overview Thyroid hormone receptor (TR) belongs to nuclear hormone receptor superfamily. There are two subtypes for TR: TR-alpha and TR-beta. TR-beta plays a major role in regulating plasma cholesterol levels and it mediates the biological activities of thyroid hormone. Screening environmental chemicals on TR-beta signaling will provide important information for the mechanism of compound action.
Chain of Thyroid hormone receptor beta (Homo sapiens) (P10828 whole entry, looked up): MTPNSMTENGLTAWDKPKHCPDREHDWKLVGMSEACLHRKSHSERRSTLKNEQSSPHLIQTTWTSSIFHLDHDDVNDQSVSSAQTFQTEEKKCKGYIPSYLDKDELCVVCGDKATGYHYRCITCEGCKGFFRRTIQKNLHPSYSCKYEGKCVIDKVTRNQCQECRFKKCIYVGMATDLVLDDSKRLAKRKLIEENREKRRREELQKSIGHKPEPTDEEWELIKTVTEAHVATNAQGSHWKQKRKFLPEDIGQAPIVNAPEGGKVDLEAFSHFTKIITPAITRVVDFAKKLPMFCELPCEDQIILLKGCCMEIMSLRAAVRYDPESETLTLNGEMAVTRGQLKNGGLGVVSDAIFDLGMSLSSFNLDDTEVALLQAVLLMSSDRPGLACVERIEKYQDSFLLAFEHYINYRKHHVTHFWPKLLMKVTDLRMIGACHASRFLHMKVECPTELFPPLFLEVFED
NCGC Assay Protocol Summary Using a beta-lactamase reporter-gene under control of the TR response element, a cell-based assay [GeneBLAzer TR-UAS-bla-GripTite assay developed by Invitrogen] was used to measure TR-beta signaling in antagonist mode. TR-UAS-bla-GripTite HEK 293 cells were used with assay medium containing 2% charcoal/dextran FBS, 0.1 mM NEAA and 1 mM sodium pyruvate. The assay was performed in clear bottom black Greiner 1536-well plates. Library compounds were measured for their ability to inhibit the reporter gene activity. Compounds were screened in a titration series in 1536-well format. The fluorescence intensity (405 nm excitation, 460/530 nm emission) was measured using an EnVision plate reader. […] Concentration-response titration points for each compound were fitted to the Hill equation yielding concentrations of half-maximal inhibition (IC50) and maximal response (efficacy) values. qHTS protocol for TR-beta beta-lactamase assay in antagonist mode [Step] [Parameter] [Value] [Description] 1. Reagent; 5 uL; 2500 cells/well 2. Incubation; 37 C for 4 hrs 3. Compounds; 23 nL; 0.59 nM to 92 uM 4. Controls (DMSO); 23 nL 5. Agonist (Stimulator); 1uL; T3 at 0.4nM (final) concentrations 6. Incubation; 37 C for 18 hrs 7. Detection reagent; 1 uL of CCF4-dye 8. Incubation; RT for 2 hrs 9. Detection; Fluorescence; Envision plate reader
In general terms: Quantitative high-throughput screening tests each substance at several concentrations.
For `CCCC(C)(COC(N)=O)COC(=O)NC(C)C` (stereo unspecified), the activity change % (negative = inhibition) was 4.32% (inactive) and -7.39% (inactive).

On to `OCCOc1ccccc1`, for which the activity change % (negative = inhibition) is 12.7% (inactive) and 7.54% (inactive) and 6.22% (inactive).

For `CNCC(O)c1ccc(O)cc1` (stereo unspecified), the activity change % (negative = inhibition) was 3.5% (inactive). Turning to `c1ccc2c(c1)Nc1ccccc1S2`, the activity change % (negative = inhibition) was 5.64% (inactive) and -8.66% (inactive).

For the compound `C[C@]12CCC(=O)C(O)=C1CC[C@@H]1[C@@H]2CC[C@]2(C)C(=O)CC[C@@H]12`, the activity change % (negative = inhibition) was 9.32% (inactive). Regarding `Oc1ccccc1-c1ccccc1`, the activity change % (negative = inhibition) was 19.4% (inactive) and 13.4% (inactive). `COc1cc2c(c(OC)c1OC)-c1ccc(OC)c(=O)cc1[C@@H](NC(C)=O)CC2`: the activity change % (negative = inhibition) is -20.1% (inactive).

Turning to `Oc1cccc2cccnc12`, the activity change % (negative = inhibition) was -18.8% (inactive) and -22.1% (inactive). Under `CCOP(=S)(OCC)Oc1cc(C)nc(C(C)C)n1` stands -8.33% (inactive) and 8.71% (inactive).

As for `CN(C)CCC=C1c2ccccc2CCc2ccccc21`, the activity change % (negative = inhibition) is -28.2% (inactive). The same measure for `Oc1ccc(Cl)cc1Cc1ccccc1`: -6.58% (inactive) and 9.11% (inactive).
